Data: PubChem BioAssay (NCATS)
“And” between values parts separate entries of the source, which are not always exact repeats. Equal values may be shown once. Inconclusive results are not listed. The source made the active and inactive calls. Unless noted, calls follow the shape of the dose curve; as a rule, active = well fitted curve in the direction sought with a large enough effect; inconclusive = small, poorly fitted or top-dose-only effect, or another doubt; inactive = no such curve, though single readings can be large; an effect the other way counts as inactive or inconclusive.

Experiments:
[1] = Cell Viability - Jurkat (AID 426;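 active = dose-dependent loss of cell ATP signal giving a full or clear fitted curve, ranked by lower potency value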;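 also: potency is read from the fitted curve at half-maximal effect; cells exposed to compound for 40 hours at 37 °C before ATP read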); conditions: qHTS
Procedure, shortened: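 Luminescent ATP read-out (CellTiter-Glo, 20 min at room temperature) after 40 hr compound exposure at 37 °C of Jurkat E6-1 cells, 5000/well. Decreased ATP taken as cytotoxicity; AC50 from standard Hill equation.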

[2] = Cellular Toxicity (caspase-3) Jurkat (AID 655); conditions: Jurkat caspase-3 activation, luminescence; caspase-3 activation: at 92.2 µM (top of the series), DMSO = 0%, tamoxifen = 100%;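 also: cells exposed to compound for 16 h at 37 °C before reading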
Procedure, shortened: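 Luminescent Caspase-Glo 3/7 read-out (20 min, room temperature) after 16 h compound treatment at 37 C of 5000 Jurkat cells per well. AC50 derived by Hill-equation fitting, scaled between DMSO basal and 100 uM tamoxifen stimulation.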

[3] = MultiTox-Fluor Cytotoxicity Assay - LYMP1-001 - Dead Cells (AID 946); conditions: LYMP1-001 lymphoblastoid cells, dead-cell protease fluorescence; series mostly up to 92.2 µM;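 also: 0% = DMSO and 100% = tetraoctylammonium bromide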
Procedure, shortened: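 LYMP1-001 lymphoblastoid cells (2500/well) treated 16 h at 37 C. Dead-cell protease cleavage of bis-AAF-R110 read at Ex/Em 485/520. Normalized to DMSO and 15 uM tetraoctylammonium bromide; AC50 from Hill fits.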

[4] = MultiTox-Fluor Cytotoxicity Assay - LYMP1-001 - Live Cells (AID 947); conditions: LYMP1-001 lymphoblastoid cells, live-cell protease fluorescence viability; series mostly up to 92.2 µM;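 also: 0% = DMSO only and full inhibition = tetraoctylammonium bromide control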
[5] = Cell Viability - LYMP2-003 (AID 965); conditions: LYMP2-003 lymphoblastoid cell viability; series mostly up to 92.2 µM;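 also: cells exposed to compounds for 24 h before reading; 0% = DMSO only and full effect = 92 µM tetraoctylammonium bromide; nearly all actives have a fitted effect of over 50% in size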
Procedure, shortened: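 CellTiter-Glo luminescence quantified ATP loss after 24 h compound treatment of LYMP2-003 lymphoblastoid cells at 37 C. Titration series were fitted with the standard Hill equation to give AC50.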

[6] = Cell Viability - LYMP2-005 (AID 967); conditions: LYMP2-005 lymphoblastoid cell viability; series mostly up to 92.2 µM;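 also: plate controls were DMSO only for no effect and 92 µM tetraoctylammonium bromide control for full effect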
Procedure, shortened: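 LYMP2-005 human lymphoblastoid cells (2500/well) were treated with compounds for 24 h at 37 C. Intracellular ATP was then measured by CellTiter-Glo luminescence after 30 min at room temperature. AC50 values came from Hill-equation fits of qHTS concentration-response data.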

[7] = Cell Viability - LYMP2-009 (AID 968); conditions: LYMP2-009 lymphoblastoid cell viability; series mostly up to 92.2 µM; also: nearly all actives have a fitted effect of over 55% in size; also: potency is read from the fitted curve at half-maximal effect
[8] = Cell Viability - LYMP2-011 (AID 969); conditions: LYMP2-011 lymphoblastoid cells viability; series mostly up to 92.2 µM;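 also: cells exposed to compound for 24 hours; 0% = DMSO only and full inhibition = 92 µM tetraoctylammonium bromide; nearly all actives have a fitted effect of over 60% in size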
Procedure, shortened: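 Luminescent ATP read-out (CellTiter-Glo, 30 min RT) after 24 hr compound exposure at 37 C in human lymphoblastoid cells, 2500 cells/well. Decreasing ATP indicates cytotoxicity; AC50 from standard Hill fit.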

[9] = Cell Viability - LYMP2-013 (AID 970); conditions: LYMP2-013 lymphoblastoid cells viability; series mostly up to 92.2 µM;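 also: 0% = DMSO only and full inhibition = tetraoctylammonium bromide control; nearly all actives have a fitted effect of over 55% in size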
Procedure, shortened: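 CellTiter-Glo luminescence (cellular ATP) read after 30 min at RT. Cells: human lymphoblastoid line, 2500/well, 24 hr compound exposure at 37 C. Tetraoctylammonium bromide positive control; AC50 via standard Hill fit of qHTS titrations.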

[10] = Cell Viability - LYMP2-002 (AID 977); conditions: LYMP2-002 lymphoblastoid cell viability, qHTS; series mostly up to 92.2 µM;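 also: plate controls were DMSO only for no effect and 92 µM tetraoctylammonium bromide for full effect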
Procedure, shortened: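 In this qHTS viability screen, 2500 human lymphoblastoid cells per well receive compound for 24 hr at 37 C, and luciferase-based ATP luminescence gives the viability signal. Tetraoctylammonium bromide serves as positive control.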

[11] = Cell Viability - LYMP2-008 (AID 980); conditions: LYMP2-008 lymphoblastoid cell viability, qHTS; series mostly up to 92.2 µM; also: % is scaled to controls: 0 for no effect and ±100 for the full control effect; nearly all actives have a fitted effect of over 60% in size
Procedure, shortened: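 Luminescent ATP read-out (CellTiter-Glo, 30 min RT) after 24 hr compound exposure at 37 C of human lymphoblastoid cells in complete medium. Decrease in ATP taken as cytotoxicity; AC50 derived by standard Hill fit of qHTS concentration-response data.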

[12] = Cell Viability - LYMP2-024 (AID 988); conditions: LYMP2-024 lymphoblastoid cell viability; series mostly up to 92.2 µM;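 also: plate controls were DMSO only for no effect and 92 µM tetraoctylammonium bromide for full effect; nearly all actives have a fitted effect of over 60% in size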
Procedure, shortened: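 ATP-based luminescence (CellTiter-Glo, 30 min RT) after 24 h compound exposure at 37 C of 2500 lymphoblastoid cells/well; decrease in ATP taken as cytotoxicity. qHTS concentration-response fitted to standard Hill equation for AC50.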

[13] = Cell Viability - LYMP2-026 (AID 989); conditions: LYMP2-026 lymphoblastoid cell viability, qHTS; series mostly up to 92.2 µM; also: % is scaled to controls: 0 for no effect and ±100 for the full control effect; nearly all actives have a fitted effect of over 50% in size
Procedure, shortened: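 qHTS cytotoxicity: 2500 cells/well, 5 hr 37 C, compound 24 hr 37 C, CellTiter-Glo 30 min RT, luminescence. Tetraoctylammonium bromide positive control. AC50 via standard Hill fit.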

[14] = qHTS assay for small molecule agonists of the antioxidant response element (ARE) signaling pathway measured by Nrf2-dependant transcriptional activity (AID 720636; active = well fitted curve in the direction sought with a large enough effect in the repeat runs; an effect the other way counts as inactive or inconclusive; also: potency is read from the fitted curve at half-maximal effect;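 as to activation: HepG2 cells with an ARE-driven luciferase reporter; % of control where 0% means no effect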); conditions: ARE-luc HepG2, Nrf2 luciferase reporter, 16 h; series mostly up to 92.4 µM
Procedure, shortened: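 In HepG2 cells engineered with an Nrf2-responsive luciferase gene, ARE induction was quantified as luminescence after 16 hr compound treatment at 37 C.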

[15] = biological target: Nuclear receptor subfamily 1 group I member 2 (Rattus norvegicus) (UniProt Q9R1A7); experiment: qHTS assay for small molecule activators of the rat pregnane X receptor (rPXR) signaling pathway (AID 651751; call rule not given here; also: 0% is about no effect); conditions: rPXR reporter cells, luciferase (One-Glo), 24 h
Nuclear receptor subfamily 1 group I member 2 (Rattus norvegicus), sequence (Q9R1A7 whole entry, looked up): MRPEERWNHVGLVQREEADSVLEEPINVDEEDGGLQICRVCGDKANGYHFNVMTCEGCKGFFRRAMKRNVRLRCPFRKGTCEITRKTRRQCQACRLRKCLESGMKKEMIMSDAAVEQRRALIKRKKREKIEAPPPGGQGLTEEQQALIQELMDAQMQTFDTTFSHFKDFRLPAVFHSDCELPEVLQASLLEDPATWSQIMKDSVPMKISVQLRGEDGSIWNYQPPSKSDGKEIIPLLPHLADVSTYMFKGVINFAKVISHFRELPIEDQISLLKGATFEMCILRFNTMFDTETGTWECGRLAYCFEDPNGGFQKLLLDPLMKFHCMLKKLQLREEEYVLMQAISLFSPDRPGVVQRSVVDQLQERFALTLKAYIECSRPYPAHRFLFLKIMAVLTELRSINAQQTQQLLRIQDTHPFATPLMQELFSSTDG

[16] = Cell Viability - HUV-EC-C (AID 542); conditions: HUV-EC-C endothelial cell viability, qHTS; series mostly up to 92.2 µM;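 also: cells exposed to compound for 40 hours; % is scaled to controls: 0 for no effect and ±100 for the full control effect; nearly all actives have a fitted effect of over 35% in size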
Procedure, shortened: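 Luminescent ATP read-out (CellTiter-Glo, 20 min room temperature) after 40 hr compound treatment of HUV-EC-C cells at 37 °C. Concentration-response data fitted with the standard Hill equation to give AC50; tamoxifen and doxorubicin served as positive controls.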

[17] = MultiTox-Fluor Cytotoxicity Assay - LYMP1-003 - Dead Cells (AID 961); conditions: LYMP1-003 lymphoblastoid cells, dead-cell protease fluorescence; series mostly up to 92.2 µM;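 also: 0% = DMSO and 100% = tetraoctylammonium bromide; nearly all actives have a fitted effect of over 70% in size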
Procedure, shortened: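 LYMP1-003 human lymphoblastoid cells (2500/well) exposed to compound 16 h at 37 C in complete medium; dead-cell protease read with bis-AAF-R110 fluorescence (Ex/Em 485/520) after 60 min at room temperature. Normalized to DMSO and 15 uM tetraoctylammonium bromide; AC50 from Hill fit.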

[18] = qHTS assay for small molecule activators of the human pregnane X receptor (PXR) signaling pathway (AID 720659; call rule not given here; also: 0% is about no effect); conditions: DPX-2 HepG2 CYP3A4-luciferase, 24 h; series mostly up to 92.3 µM
[19] = biological target: Tumor necrosis factor (Homo sapiens) (UniProt P01375); experiment: qHTS assay to identify small molecules that stimulate Tumor Necrosis Factor-alpha (TNF-alpha) secretion (AID 651757; active = well fitted curve in the direction sought with a large enough effect in the signal ratio; the % refers to the signal ratio; also: 0% is about no effect); conditions: Human cells, HTRF 665/615 ratio; series mostly up to 92.2 µM
Tumor necrosis factor (Homo sapiens), sequence (P01375 whole entry, looked up): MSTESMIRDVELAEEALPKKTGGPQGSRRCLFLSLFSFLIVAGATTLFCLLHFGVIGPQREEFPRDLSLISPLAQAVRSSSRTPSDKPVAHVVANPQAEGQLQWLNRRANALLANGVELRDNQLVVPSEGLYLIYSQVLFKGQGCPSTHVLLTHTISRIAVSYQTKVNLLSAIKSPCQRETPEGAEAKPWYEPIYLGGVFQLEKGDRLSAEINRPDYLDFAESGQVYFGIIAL
Procedure, shortened: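 THP-1 cells, 3000/well; compound 17 hrs, 37 C; add cryptate/XL665 anti-TNF-alpha antibody pair; 3 hr RT; TR-FRET (HTRF) read of secreted TNF-alpha. Quantitative HTS format.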

[20] = Cell Viability - LYMP1-002 - Assay at 16 hr (AID 948); conditions: LYMP1-002 lymphoblastoid cell viability; series mostly up to 92.2 µM;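 also: 0% = DMSO alone and full effect = 92 µM tetraoctylammonium bromide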
Procedure, shortened: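 ATP luminescence (CellTiter-Glo) was measured after 16 hr compound exposure at 37 C of 2500 lymphoblastoid LYMP1-002 cells per well. Concentration-response curves were fitted with the Hill equation to give AC50.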

COc1cc(-c2ccc(N)c(OC)c2)ccc1N
inactive: Potency [1] > 92 µM | caspase-3 activation [2] -0.124% | outcome [3] | outcome [4] | Potency [5] | Potency [6] | Potency [7] | Potency [8] | Potency [9] | Potency [10] | Potency [11] | Potency [12] | Potency [13] | Potency [14] | max response [15] 3.75% and 3.76% and 11%

N#CCCC#N
inactive: Potency [1] > 92 µM | Potency [16] | caspase-3 activation [2] -0.151% | outcome [4] | Potency [17] | Potency [6] | Potency [7] | Potency [9] | Potency [12] | Potency [13] | max response [15] 2.24% | outcome [18]

CCC(Cl)[N+](=O)[O-] (stereo unspecified)
inactive: Potency [1] > 92 µM | Potency [16] | caspase-3 activation [2] 1.33% | Potency [5] | Potency [6] | Potency [7] | Potency [8] | Potency [9] | Potency [10] | Potency [12] | Potency [13] | outcome [19] | Potency [14] | max response [15] -0.428% | outcome [18]

CC(C)Br
inactive: Potency [1] > 92 µM | Potency [16] | caspase-3 activation [2] 0.12% | outcome [4] | outcome [20] | Potency [17] | Potency [5] | Potency [6] | Potency [7] | Potency [8] | Potency [9] | Potency [10] | Potency [11] | Potency [12] | Potency [13] | max response [15] -2.97% | outcome [18]

Nc1ccc([N+](=O)[O-])cc1N
inactive: Potency [16] | caspase-3 activation [2] 17.7% | outcome [3] | outcome [4] | Potency [17] | Potency [5] | Potency [7] | Potency [8] | Potency [9] | Potency [11] | Potency [12] | max response [15] -5.6% and -2.56%

c1ccc(N=NNc2ccccc2)cc1
inactive: Potency [1] > 92 µM | Potency [16] | caspase-3 activation [2] 6.34% | outcome [3] | outcome [4] | outcome [20] | Potency [17] | Potency [5] | Potency [6] | Potency [7] | Potency [8] | Potency [9] | Potency [10] | Potency [12] | Potency [13]

N#CC(Br)Br
inactive: Potency [16] | outcome [3] | outcome [4] | outcome [20] | Potency [6] | Potency [13] | outcome [19] | Potency [14] | max response [15] -7.42% | outcome [18]
active: Potency [7] 50.1 µM

CC(C)(COCC1CO1)COCC1CO1 (stereo unspecified)
inactive: Potency [16] | caspase-3 activation [2] 14.4% | outcome [3] | outcome [4] | outcome [20] | Potency [17] | Potency [5] | Potency [6] | Potency [7] | Potency [8] | Potency [9] | Potency [11] | Potency [12] | outcome [19] | Potency [14] | max response [15] 1.93% | outcome [18]

Nc1cc(Cl)ccc1O
inactive: caspase-3 activation [2] 15.3% | outcome [3] | outcome [4] | outcome [20] | Potency [5] | Potency [6] | Potency [8] | Potency [9] | Potency [11] | Potency [12] | Potency [13]
active: Potency [14] 21.1 µM
